Laboratory results taken from PubChem BioAssay (Tox21).
“And” between values parts separate entries of the source, which are not always exact repeats. Identical values can stand only once. Results filed as inconclusive are left out. Entries that show only a call come without a potency. Some compounds were tested as several samples or in several runs, with calls that do not always agree. The source made the active and inactive calls. Unless noted, calls come from the whole dose curve; as a rule, active = well fitted curve in the direction sought with a large enough effect in the repeat runs; inconclusive = weak or mixed curves; inactive = no such curve, though single readings can be large; an effect the other way counts as inactive or inconclusive.

Tests used:
[1] = qHTS assay to identify small molecule antagonists of the progesterone receptor (PR) signaling pathway - cell viability counter screen (AID 1346798); details: PR-UAS-bla HEK293T viability, CellTiter-Glo luminescence, 16 h; series mostly up to 92.4 µM; note: nearly all actives have a fitted effect of over 50% in size; note: potency is the fitted concentration of half-maximal effect
Outline: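 Luminescence readout (CellTiter-Glo, 30 min, RT) of viability in PR-UAS-bla HEK293T cells exposed to compound and R5020 agonist for 16 hr at 37C, 5% CO2; run in the same wells as the beta-lactamase reporter read.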

[2] = qHTS assay to identify small molecule agonists of the progesterone receptor (PR) signaling pathway - cell viability counter screen (AID 1346799; calls by dose curve; note: nearly all actives have a fitted effect of over 45% in size; note: potency is the fitted concentration of half-maximal effect); details: PR-UAS-bla HEK293T viability, CellTiter-Glo luminescence, 16 h; series mostly up to 92.4 µM
Outline: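 HEK293T PR-UAS-bla, 3,000 cells/well, 2% charcoal-stripped FBS; 6 h settle, compound 16 h at 37C/5% CO2; LiveBLAzer 2 h RT, then CellTiter-Glo 30 min RT, luminescence read.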

[3] = qHTS assay to identify small molecule antagonists of the TGF-beta/Smad signaling pathway - cell viability counter screen (AID 1346824); details: SBE-bla HEK293T viability, CellTiter-Glo luminescence; series mostly up to 76.8 µM; note: nearly all actives have a fitted effect of over 50% in size; note: potency is the fitted concentration of half-maximal effect
Outline: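 SBE-bla HEK 293T cells were plated overnight at 37 C, then given compounds in DMSO plus TGF-beta1 (added as 0.25 ng/mL solution) for 5 hr. After the bla read, CellTiter-Glo was added to the same wells and luminescence read after 30 min at room temperature.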

[4] = qHTS assay to identify small molecule agonists of the TGF-beta/Smad signaling pathway - cell viability counter screen (AID 1346829); details: SBE-bla HEK293T viability, CellTiter-Glo luminescence, 5 h; series mostly up to 76.8 µM; note: nearly all actives have a fitted effect of over 45% in size; note: potency is the fitted concentration of half-maximal effect
Outline: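 After overnight seating at 37 C and 5% CO2, reporter cells got compounds for 5 hr and FRET substrate for 2 hr; cell viability then came from CellTiter-Glo luminescence.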

[5] = qHTS assay to identify small molecule agonists of the TGF-beta/Smad signaling pathway (AID 1346859; active = well fitted activation curve with a large enough effect in the signal ratio in the repeat runs, not every such curve was filed as active; the % refers to the signal ratio); details: SBE-bla HEK293T, TGF-beta/Smad beta-lactamase reporter, 5 h; series mostly up to 76.8 µM
Outline: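 Read-out: fluorescence at 460 and 530 nm (405 nm excitation) after a 2 hr room-temperature incubation with beta-lactamase FRET substrate. SBE-bla HEK 293T cells had been treated with test compounds for 5 hr at 37 C.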

[6] = target: Thyrotropin-releasing hormone receptor (Homo sapiens) (UniProt P34981); assay: qHTS assay to identify small molecule antagonists of the thyrotropin-releasing hormone receptor (TRHR) signaling pathway (AID 1346877; active = well fitted inhibition curve with a large enough effect in the repeat runs, not every such curve was filed as active); details: TRHR-HEK293, TRH-induced calcium fluorescence, antagonist mode; series mostly up to 51.3 µM
Thyrotropin-releasing hormone receptor (Homo sapiens), sequence (P34981 whole entry, looked up): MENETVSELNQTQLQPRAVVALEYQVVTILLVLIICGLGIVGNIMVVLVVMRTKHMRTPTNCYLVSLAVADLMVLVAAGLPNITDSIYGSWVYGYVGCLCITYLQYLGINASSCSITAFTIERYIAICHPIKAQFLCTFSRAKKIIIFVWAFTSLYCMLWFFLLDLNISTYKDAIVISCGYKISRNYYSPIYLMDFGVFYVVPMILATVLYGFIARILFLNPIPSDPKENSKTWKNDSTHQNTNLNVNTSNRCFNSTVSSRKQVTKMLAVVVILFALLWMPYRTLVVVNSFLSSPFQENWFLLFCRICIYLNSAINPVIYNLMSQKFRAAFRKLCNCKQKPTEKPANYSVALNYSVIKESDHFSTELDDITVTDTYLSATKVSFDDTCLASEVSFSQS
Outline: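 In this cell-based calcium flux format, HEK293 cells expressing TRHR received test compound for 5 min before the agonist TRH (1 nM final). Dye loading lasted 2 h at 37 °C.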

[7] = target: Thyrotropin-releasing hormone receptor (Homo sapiens) (UniProt P34981); assay: qHTS assay to identify small molecule agonists of the thyrotropin-releasing hormone receptor (TRHR) signaling pathway (AID 1346891; calls by dose curve); details: TRHR-HEK293 calcium fluorescence, agonist mode; series mostly up to 57.6 µM
Outline: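 HEK293/TRHR cells, 1500 per well, 18 h 37 °C; Ca dye 2 h 37 °C; pin-tool compound addition (agonist mode); kinetic fluorescence 3 min, 1 s reads; 15 concentrations, triplicate.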

[8] = Human pregnane X receptor (PXR) small molecule agonists, qHTS cell viability counter screen (AID 1346977); details: PXR-Luc HepG2 viability, CellTiter-Fluor, 24 h; series mostly up to 92.4 µM; note: nearly all actives have a fitted effect of over 50% in size; note: potency is the fitted concentration of half-maximal effect
Outline: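 Fluorescence read-out (CellTiter-Fluor) of viability in PXR-Luc HepG2 cells, multiplexed with the luciferase agonist read. Compounds in DMSO added after 5hr plating; 24hr total exposure at 37C, 5% CO2.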

[9] = Caspase-3/7 induction in HepG2 cells by small molecules, qHTS assay (AID 1346978); details: HepG2 caspase-3/7 activation, Caspase-Glo luminescence, 17 h; series mostly up to 92.4 µM; note: nearly all actives have a fitted effect of over 15% in size; note: potency is the fitted concentration of half-maximal effect
Outline: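 Wild-type HepG2 cells (2,000/well) were settled 5 h at 37 C, 5% CO2, then exposed to compounds in DMSO for 17 h. Caspase-3/7 activity was read by luminescence 30 min after adding Caspase-Glo 3/7 reagent at room temperature.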

[10] = Caspase-3/7 induction in CHO-K1 cells by small molecules, qHTS assay (AID 1346980); details: CHO-K1 caspase-3/7 induction, Caspase-Glo luminescence, 17 h; series mostly up to 92.4 µM; note: nearly all actives have a fitted effect of over 15% in size; note: potency is the fitted concentration of half-maximal effect
Outline: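 Wild-type cells were seeded at 1,500 per well and settled 5 hr at 37 C, 5% CO2, then exposed to DMSO-dissolved compounds for 17 hr. Caspase-Glo 3/7 reagent was added, and luminescence was read after 30min at room temperature.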

[11] = Caspase-3/7 induction in HepG2 cells by small molecules, qHTS cell viability counter screen (AID 1346981); details: CellTiter-Fluor fluorescence, 17 h; series mostly up to 92.4 µM; note: nearly all actives have a fitted effect of over 30% in size; note: potency is the fitted concentration of half-maximal effect
Outline: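 Counter screen for cytotoxicity: HepG2 exposed 16 hr to compounds, then CellTiter-Fluor viability signal (fluorescence, 1 hr reagent incubation).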

[12] = target: Nuclear receptor subfamily 1 group I member 2 (Homo sapiens) (UniProt O75469); assay: Human pregnane X receptor (PXR) small molecule agonists, qHTS assay (AID 1346982); details: PXR-Luc HepG2, CYP3A4 luciferase reporter, 24 h; series mostly up to 92.4 µM; note: nearly all actives have a fitted effect of over 35% in size; note: potency is the fitted concentration of half-maximal effect
Nuclear receptor subfamily 1 group I member 2 (Homo sapiens), sequence (O75469 whole entry, looked up): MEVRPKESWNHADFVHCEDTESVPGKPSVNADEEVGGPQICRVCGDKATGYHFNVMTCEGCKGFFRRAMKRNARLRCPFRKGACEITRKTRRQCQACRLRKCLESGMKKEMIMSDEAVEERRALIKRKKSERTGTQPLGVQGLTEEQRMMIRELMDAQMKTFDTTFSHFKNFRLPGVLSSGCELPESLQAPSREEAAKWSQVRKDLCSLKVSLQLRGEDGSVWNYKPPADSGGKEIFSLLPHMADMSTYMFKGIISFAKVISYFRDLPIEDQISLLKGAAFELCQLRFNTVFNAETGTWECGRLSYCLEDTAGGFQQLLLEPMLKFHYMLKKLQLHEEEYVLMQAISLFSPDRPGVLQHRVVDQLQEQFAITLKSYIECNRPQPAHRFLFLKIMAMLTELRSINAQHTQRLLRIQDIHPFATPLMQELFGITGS
Outline: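 Luminescence (ONE-Glo, 30 min RT) after 24 hr compound exposure of PXR-Luc HepG2 cells; cells rested 5 hr post-plating in 5% charcoal-stripped FBS medium.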

[13] = target: Acetylcholinesterase (Homo sapiens) (UniProt P22303); assay: Acetylcholinesterase (AChE) small molecule antagonists: colormetric cell-based qHTS assay (AID 1347395; calls by dose curve; note: nearly all actives have a fitted effect of over 30% in size); details: SH-SY5Y cells AChE activity, colorimetric (Ellman); series mostly up to 115 µM
Acetylcholinesterase (Homo sapiens), sequence (P22303 whole entry, looked up): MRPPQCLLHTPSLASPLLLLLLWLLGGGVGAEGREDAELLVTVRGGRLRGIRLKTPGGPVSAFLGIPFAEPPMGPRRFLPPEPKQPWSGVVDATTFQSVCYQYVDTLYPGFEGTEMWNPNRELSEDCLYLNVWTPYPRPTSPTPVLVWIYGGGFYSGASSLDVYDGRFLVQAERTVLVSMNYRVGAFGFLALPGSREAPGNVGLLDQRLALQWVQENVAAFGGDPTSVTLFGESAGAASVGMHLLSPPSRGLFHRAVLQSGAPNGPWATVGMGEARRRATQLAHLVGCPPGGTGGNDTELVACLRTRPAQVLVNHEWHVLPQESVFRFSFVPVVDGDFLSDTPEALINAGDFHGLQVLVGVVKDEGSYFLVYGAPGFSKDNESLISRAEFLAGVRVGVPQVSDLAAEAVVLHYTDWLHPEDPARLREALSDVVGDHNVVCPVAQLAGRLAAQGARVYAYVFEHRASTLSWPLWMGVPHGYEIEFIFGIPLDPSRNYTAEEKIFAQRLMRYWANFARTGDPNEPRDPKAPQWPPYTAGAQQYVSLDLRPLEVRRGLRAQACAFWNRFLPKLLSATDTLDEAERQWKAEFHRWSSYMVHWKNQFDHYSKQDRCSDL
Outline: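 SH-SY5Y cells; cpd 30 min 37 C; + DTNB/acetylthiocholine, 90 min 37 C; colorimetric thiocholine read; qHTS.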

[14] = target: Acetylcholinesterase (Homo sapiens) (UniProt P22303); assay: Acetylcholinesterase (AChE) small molecule antagonists: enzyme-based qHTS assay (AID 1347397; calls by dose curve; note: nearly all actives have a fitted effect of over 55% in size; note: potency is the fitted concentration of half-maximal effect); details: Potency: AChE enzyme activity inhibition; series mostly up to 115 µM
Outline: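 Recombinant human AChE, dispensed at 50 mU/mL, was preincubated with Tox21 10K compounds or DMSO vehicle for 30 min at room temperature. DTNB plus acetylthiocholine was then added, and thiocholine was measured colorimetrically after a further 10 min.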

[15] = target: Progesterone receptor (Homo sapiens) (UniProt P06401); assay: qHTS assay to identify small molecule agonists of the progesterone receptor (PR) signaling pathway (AID 1346784; calls by dose curve; note: nearly all actives have a fitted effect of over 30% in size); details: PR-UAS-bla HEK293T, beta-lactamase FRET ratio, 16 h; series mostly up to 92.4 µM
Progesterone receptor (Homo sapiens), sequence (P06401 whole entry, looked up): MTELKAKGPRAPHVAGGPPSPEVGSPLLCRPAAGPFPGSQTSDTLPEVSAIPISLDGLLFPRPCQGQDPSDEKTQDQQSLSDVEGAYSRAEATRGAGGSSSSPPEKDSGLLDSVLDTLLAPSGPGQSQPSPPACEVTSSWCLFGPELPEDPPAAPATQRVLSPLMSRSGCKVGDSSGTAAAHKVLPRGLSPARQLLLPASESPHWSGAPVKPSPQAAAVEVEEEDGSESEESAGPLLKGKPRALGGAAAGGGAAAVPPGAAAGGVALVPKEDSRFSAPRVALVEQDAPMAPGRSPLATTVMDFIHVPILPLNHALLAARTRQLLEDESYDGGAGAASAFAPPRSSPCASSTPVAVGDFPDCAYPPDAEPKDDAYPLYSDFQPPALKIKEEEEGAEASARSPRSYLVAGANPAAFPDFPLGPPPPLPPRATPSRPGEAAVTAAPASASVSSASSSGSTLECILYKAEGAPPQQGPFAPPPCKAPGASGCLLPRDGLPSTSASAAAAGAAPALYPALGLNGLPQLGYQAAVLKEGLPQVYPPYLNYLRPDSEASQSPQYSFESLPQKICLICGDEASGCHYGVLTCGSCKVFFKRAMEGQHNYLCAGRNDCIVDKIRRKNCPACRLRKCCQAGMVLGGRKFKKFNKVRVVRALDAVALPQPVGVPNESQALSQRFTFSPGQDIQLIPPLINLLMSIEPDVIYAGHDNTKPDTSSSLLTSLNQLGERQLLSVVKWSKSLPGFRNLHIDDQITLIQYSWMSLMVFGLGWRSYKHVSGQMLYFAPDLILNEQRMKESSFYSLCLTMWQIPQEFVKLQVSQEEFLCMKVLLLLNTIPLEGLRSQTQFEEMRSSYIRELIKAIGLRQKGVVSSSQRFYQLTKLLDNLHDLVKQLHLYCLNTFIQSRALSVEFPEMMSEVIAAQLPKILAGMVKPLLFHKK
Outline: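 HEK 293T PR-UAS-bla reporter cells, 2% charcoal-stripped FBS; 6 hr settle at 37C/5% CO2, compound (DMSO) 16 hr, LiveBLAzer B/G FRET substrate 2 hr RT, fluorescence intensity read.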

[16] = target: Progesterone receptor (Homo sapiens) (UniProt P06401); assay: qHTS assay to identify small molecule antagonists of the progesterone receptor (PR) signaling pathway (AID 1346795; active = well fitted inhibition curve with a large enough effect in the signal ratio in the repeat runs, not every such curve was filed as active; the % refers to the signal ratio; note: potency is the fitted concentration of half-maximal effect); details: PR-UAS-bla HEK293T, beta-lactamase FRET ratio, 16 h; series mostly up to 92.4 µM
Outline: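 Beta-lactamase reporter, HEK293T PR-UAS-bla line; 2% charcoal-stripped FBS; 6 hr pre-incubation, 37C/5% CO2. Compound + R5020 1 nM final, 16 hr. LiveBLAzer B/G FRET substrate, 2 hr RT; fluorescence intensity read.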

[17] = Caspase-3/7 induction in CHO-K1 cells by small molecules, qHTS cell viability counter screen (AID 1346979); details: CellTiter-Fluor fluorescence, 17 h; series mostly up to 92.4 µM; note: nearly all actives have a fitted effect of over 35% in size; note: potency is the fitted concentration of half-maximal effect
Outline: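 CHO-K1 wt, 1,500 cells/well; 5hr pre-incubation 37C/5% CO2; compound pin transfer (DMSO); 16hr exposure; CellTiter-Fluor added, 1hr, fluorescence read.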

[18] = target: Nuclear receptor subfamily 1 group I member 2 (Rattus norvegicus) (UniProt Q9R1A7); assay: Rat pregnane X receptor (rPXR) activation by small molecules, qHTS assay (AID 1346983); details: rPXR luciferase reporter cells, One-Glo luminescence, 24 h; stronger effect = higher value; note: nearly all actives have a fitted effect of over 20% in size
Nuclear receptor subfamily 1 group I member 2 (Rattus norvegicus), sequence (Q9R1A7 whole entry, looked up): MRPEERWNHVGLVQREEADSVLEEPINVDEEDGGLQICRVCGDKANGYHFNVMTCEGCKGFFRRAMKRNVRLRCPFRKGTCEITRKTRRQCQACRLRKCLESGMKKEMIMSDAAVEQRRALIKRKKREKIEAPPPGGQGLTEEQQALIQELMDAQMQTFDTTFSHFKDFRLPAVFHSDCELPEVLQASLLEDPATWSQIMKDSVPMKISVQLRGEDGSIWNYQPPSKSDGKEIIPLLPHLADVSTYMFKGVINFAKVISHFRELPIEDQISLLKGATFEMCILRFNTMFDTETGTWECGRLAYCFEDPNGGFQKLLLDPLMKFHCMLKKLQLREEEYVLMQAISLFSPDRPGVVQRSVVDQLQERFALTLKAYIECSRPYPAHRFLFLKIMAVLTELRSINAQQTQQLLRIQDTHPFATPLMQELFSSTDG
Outline: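 Cell-based rPXR luciferase reporter assay, 2,000 cells per well, rested 5hr at 37 C before compound addition in DMSO, then 24 hr at 37 C. One-Glo reagent was added and luminescence read after 30 min at room temperature.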

[19] = target: Nuclear receptor subfamily 1 group I member 2 (Homo sapiens) (UniProt O75469); assay: CYP3A4 induction through human pregnane X receptor (PXR) by small molecules, qHTS assay (AID 1346984); details: DPX-2 HepG2 PXR, CYP3A4-luciferin luminescence, 24 h; series mostly up to 46.1 µM; note: nearly all actives have a fitted effect of over 40% in size
Outline: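 DPX-2 reporter cells; 24h cpd, 37C; Luciferin-IPA 3uM final x3h; One-Glo 30 min RT; lumi read.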

[20] = target: Nuclear receptor subfamily 1 group I member 2 (Homo sapiens) (UniProt O75469); assay: Human pregnane X receptor (PXR) activation by small molecules, qHTS assay (AID 1346985); details: DPX-2 HepG2 CYP3A4-luciferase, 24 h; series mostly up to 38.3 µM; note: nearly all actives have a fitted effect of over 40% in size
Outline: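 DPX-2 cells (HepG2 co-transfected with a PXR response element and a CYP3A4-promoter luciferase construct) were seeded at 2,000 per well, rested 5 hr at 37C, then exposed to DMSO-dissolved compounds for 24 hr. Activation was read as luciferase luminescence.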

SMILES	Potency [1]	Potency [2]	Potency [3]	Potency [4]	Potency [5]	Potency [6]	outcome [7]	Potency [8]	Potency [9]	Potency [10]	Potency [11]	Potency [12]	Potency [13]	Potency [14]	Potency [15]	Potency [16]	Potency [17]	max activation [18]	Potency [19]	outcome [20]
CC(C)(c1ccc(OCC2CO2)cc1)c1ccc(OCC2CO2)cc1 (centres undefined)	inactive	inactive	inactive	inactive	inactive	inactive	inactive	inactive	inactive	inactive	inactive	69.5 µM (active)	inactive	inactive						
Oc1ccc(Cl)cc1Cc1ccccc1	inactive		inactive	inactive	inactive	inactive	inactive	70.8 µM (active) and inactive	53.6 µM (active)	inactive	61.9 µM (active) and inactive	61.1 µM (active) and 19.6 µM (active) and inactive	inactive	inactive	inactive	7.7 µM (active) and 10.6 µM (active)	55.1 µM (active)	-2.22% (inactive)	inactive	inactive
C[C@]12CC[C@H]3[C@@H](CCC4=CC(=O)CC[C@@H]43)[C@@H]1CC[C@@H]2O	inactive			inactive	inactive	inactive	inactive	inactive	inactive	inactive	inactive	inactive	inactive	inactive		inactive				
COP(=S)(OC)SCn1nnc2ccccc2c1=O	inactive	inactive		inactive	inactive	inactive	inactive	inactive	inactive	inactive	inactive	53.4 µM (active)			inactive					
CCC(=O)Nc1ccc(Cl)c(Cl)c1	inactive	inactive	inactive	inactive	inactive	inactive	inactive	inactive	inactive	inactive	inactive		inactive	inactive	inactive					
OC(c1ccc(Cl)cc1)(c1cncnc1)c1ccccc1Cl (centres undefined)	inactive		inactive	inactive	inactive	inactive	inactive	inactive	inactive	inactive		31.2 µM (active) and 30.6 µM (active)	inactive	inactive	inactive	13.7 µM (active)	62.2 µM (active)			
Clc1cccc(C(Cl)(Cl)Cl)n1	inactive	inactive		inactive	inactive			inactive	inactive	inactive	inactive	inactive	inactive	inactive	inactive	inactive	inactive			
CS(=O)(=O)NC(=O)c1cc(Oc2ccc(C(F)(F)F)cc2Cl)ccc1[N+](=O)[O-]	inactive	inactive		inactive	inactive			inactive	inactive	inactive	inactive	26.4 µM (active) and 7.7 µM (active)	inactive	inactive	inactive	inactive	inactive			
[Cl-].[Cl-].[Cl-].[Fe+3]	inactive	inactive		inactive	inactive			inactive	inactive	inactive	inactive				inactive	inactive				
CCCCCCCC[N+](C)(CCCCCCCC)CCCCCCCC	30.6 µM (active)		15.5 µM (active) and 49 µM (active)	49 µM (active)				30.6 µM (active) and 5.45 µM (active) and 13.7 µM (active)	54.4 µM (active) and 15.4 µM (active)	12.2 µM (active) and 13.7 µM (active)	61 µM (active) and 15.4 µM (active) and 21.7 µM (active)	12.2 µM (active) and 2.44 µM (active)	inactive	79.5 µM (active) and inactive and 71 µM (active)	inactive		13.7 µM (active) and 4.86 µM (active) and 6.11 µM (active)			
COc1ccc(O)c(C(C)(C)C)c1	inactive	inactive	inactive	inactive	inactive			inactive	inactive	inactive	inactive	inactive	inactive	inactive		inactive				
CCOP(=S)(OCC)SCSC(C)(C)C	48.6 µM (active)	inactive		inactive	inactive			inactive	inactive	inactive	inactive	61.6 µM (active) and inactive	inactive	inactive	inactive					
CC(C)(c1ccccc1)c1ccc(O)c(C(C)(C)c2ccccc2)c1	17.1 µM (active) and 48.6 µM (active)	42.9 µM (active) and 27.3 µM (active)		48.5 µM (active) and 43.6 µM (active)		inactive	inactive	35.5 µM (active) and 48.6 µM (active)	42.9 µM (active) and 68.6 µM (active)	27.1 µM (active) and 61.1 µM (active)	54 µM (active)	1.92 µM (active) and 3.86 µM (active)	inactive	inactive			30.4 µM (active) and 43.3 µM (active)			
CCC[CH2][Sn]([Cl])([Cl])[CH2]CCC	1.1 µM (active) and 1.37 µM (active)	1.1 µM (active) and 1.37 µM (active)	8.82 µM (active) and 13.8 µM (active)	7.01 µM (active) and 15.5 µM (active)		inactive	inactive	501 nM (active) and 1.37 µM (active)	inactive	inactive	4.38 µM (active) and 7.7 µM (active)		inactive	inactive		0.196 µM (active)	220 nM (active) and 154 nM (active)			
CC1=C(C(=O)Nc2ccccc2)SCCO1	inactive	inactive	inactive	inactive	inactive	inactive	inactive	inactive	inactive	inactive	inactive	34.9 µM (active) and 30.6 µM (active)	inactive	inactive	inactive					
